In PubChem BioAssay (NCI):
Values joined by “and” are separate entries in the source; they are usually repeats but may differ in a detail not shown here. Identical values can stand only once. This is part of a sample that, as a whole, favours compounds with a hit. Of some 83,000 tested, about 20% had one in any assay.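 How to read the values: 0–100, growth inhibition (40 = 60% inhibited); 0, no net growth; -100 to 0, cell death (-40 = 40% of starting cells died; -100 = all dead).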 Active and inactive are the calls of the source. How the source made its calls: active means growth percent below 10; inactive means the rest.

Tests used:
Assay in all cases: NCI-60 one-dose screen, 48 h (100 = growth as untreated, 0 = no growth, -100 = all killed)
Conditions in all cases: 10 µM unless noted
[1] = test system: HCT-15 colon
[2] = test system: HT29 colon
[3] = test system: SNB-75 CNS
[4] = test system: SNB-19 CNS
[5] = test system: U251 CNS
[6] = test system: PC-3 prostate
[7] = test system: SK-MEL-5 melanoma
[8] = test system: UACC-62 melanoma
[9] = test system: LOX IMVI melanoma
[10] = test system: SK-MEL-28 melanoma

Measured: growth

COc1ccc(C(=O)C[n+]2cccc3c4ccccc4ccc32)cc1
inactive: [1] 87.5% | [2] 20.4% | [3] 82.1% | [4] 31.4% | [5] 28.2% | [6] 27.5% | [8] 55.7% | [9] 46.1% | [10] 67%
active: [7] -31.4%

CC(Nc1ncnc2ccc(-c3ccc4oc(N)nc4c3)cc12)c1ccccc1 (stereo not given)
inactive: [2] 29.5% | [4] 20.3% | [6] 34.4% | [8] 11.9% | [10] 17.4%
active: [1] 5.13% | [3] -82.8% | [5] -22.8% | [7] -75.3% | [9] -97.7%

CCCN(CCC)S(=O)(=O)c1ccc(C(=O)O)cc1.CCCN(CCC)S(=O)(=O)c1ccc(C(=O)O)cc1.[Cl][Pt+2][Cl].[NH2-].[NH2-]
inactive: [1] 87.8% | [2] 42% | [4] 26.7% | [6] 39.7%
active: [3] 1.96% | [5] -27.5% | [7] -91.2% | [8] -90.2% | [9] -9.75% | [10] 1.28%

CC1=C(C)C(=O)C(N2CCSCC2)=CC1=O
inactive: [1] 104% | [2] 103% | [3] 80.8% | [4] 87.2% | [5] 96.9% | [6] 89.7% | [7] 96.7% | [8] 93.3% | [9] 83.8% | [10] 107%

Clc1ccc(-c2nc3ccc(-c4nnc(SCc5ccccc5)o4)cc3[nH]2)cc1
active: [1] -28.9% | [5] -8.55% | [9] 4.07%
inactive: [2] 41.5% | [3] 40.4% | [4] 27% | [6] 25.1% | [7] 20.9% | [8] 37.7% | [10] 58.3%

O=C(c1ccc(Cl)cc1)C1[C@H](c2ccccc2Cl)[C@@H](c2ccccc2)NC12C(=O)Nc1ccccc12 (stereo not given in full)
active: [1] -25.8% | [2] -71.7% | [3] -4.03% | [4] 7.09% | [5] -26.4% | [6] -3.66% | [7] -97.1% | [8] -73.3% | [9] -97.9% | [10] -57.3%

COc1ccc2c(c1)C(Sc1ccc(F)cc1)c1c(nc(N)c(C#N)c1N)O2 (stereo not given)
inactive: [1] 80.6% | [2] 94.3% | [3] 66.5% | [4] 79.7% | [5] 82% | [6] 55.1% | [7] 91.2% | [8] 74.1% | [9] 60.9% | [10] 112%

CC1=C(C(=O)OCc2ccccc2)C(c2cccc3ccccc23)n2c(nc3ccccc32)N1 (stereo not given)
inactive: [1] 21.7% | [4] 40.9% | [5] 24.9% | [6] 22.8% | [8] 17.3% | [9] 36.1% | [10] 50.5%
active: [2] 3.87% | [3] -15.1% | [7] 3.71%

COc1ccccc1/C=C/c1cccc(NC(=S)NCCCCN(C)C)c1
active: [1] -100% | [2] -59% | [3] -80.1% | [4] -84.1% | [5] -64.7% | [6] -46.9% | [7] -97% | [8] -98.5% | [9] -98.4% | [10] -98.8%

CCOC(=O)c1ccc(NC(=S)NC(=O)c2ccc(NC(=O)C(C)C)cc2OC)cc1
active: [7] -69%
inactive: [1] 23.6% | [2] 68.2% | [3] 51.1% | [4] 57.7% | [5] 63.4% | [6] 18% | [8] 30.2% | [9] 45.6% | [10] 50.8%

CC1=C(C(=O)Nc2ccccc2)C(c2cccc3ccccc23)n2c(nc3ccccc32)N1 (stereo not given)
active: [3] -63%
inactive: [1] 64.6% | [2] 40.5% | [4] 20.2% | [5] 25% | [6] 31.3% | [7] 82.6% | [8] 66.8% | [9] 53.5% | [10] 70%

COc1ccc2c(c1)c(-c1cc(N)n3nc(-c4c[nH]c5ccccc45)cc3n1)cn2C
active: [1] -69.8% | [2] -71.7% | [3] -24.8% | [4] -57.1% | [5] -87.8% | [6] 1.08% | [7] -94.8% | [8] -92% | [9] -86.1% | [10] -94.6%

CC1=C(C(=O)Nc2ccccc2)C(c2ccc3ccccc3c2)n2c(nc3ccccc32)N1 (stereo not given)
inactive: [1] 40.5% | [2] 69% | [4] 79.4% | [5] 28.6% | [6] 21.7% | [7] 87.3% | [8] 75% | [10] 63.2%
active: [3] -11.1% | [9] 9.5%

CN(CCSSCCN1CCOCC1)C(=O)Oc1cc2c(c3ccccc13)[C@H](CCl)CN2C(=O)c1cc2cc(OCCCN3CCC3)ccc2[nH]1
active: [1] -49.3% | [2] -40.5% | [3] -46% | [4] -100% | [5] -60.3% | [6] -21.9% | [7] -89.6% | [8] -72.7% | [9] -73% | [10] -58%

CCc1ccc(SC2c3cc(OC)ccc3Oc3nc(N)c(C#N)c(N)c32)cc1 (stereo not given)
active: [1] -45% | [2] -60.5% | [3] -21.3% | [4] 0.536% | [5] -13.4% | [6] 3.3% | [7] -95.9% | [8] -80.7% | [9] -62.2% | [10] 0.874%

CC[C@]12C=CCN3CC[C@@]4(c5ccc(OC)cc5N(C)[C@H]4[C@@](O)(C(=O)OC)[C@@H]1OC(=O)CCC[P+](c1ccc(OC)cc1)(c1ccc(OC)cc1)c1ccc(OC)cc1)[C@@H]32
active: [1] -86.3% | [2] -84.3% | [3] -34% | [4] -96.7% | [5] -93.7% | [6] -78.8% | [7] -99.6% | [8] -97.1% | [9] -96.4% | [10] -96.3%

C#CCN(C)CCCOc1ccc(N(CC)C(=O)c2cc(C(C)C)c(O)cc2O)cc1Cl
active: [1] -52.8% | [2] 7.04% | [3] -1.15% | [5] 1.31% | [7] -95.9% | [8] -66% | [9] -95.4% | [10] 5.69%
inactive: [4] 11.2% | [6] 12.6%

S=C(Nc1ccc(OCc2nc3ccc(Cl)cc3[nH]2)cc1)NC1CCCCC1
inactive: [3] 10.7% | [4] 10% | [6] 17.6%
active: [1] -63.4% | [2] -47.2% | [5] -48.1% | [7] -96.6% | [8] -12.7% | [9] -100% | [10] 0.982%

Cn1cc(-c2cc(N)n3nc(-c4c[nH]c5ccc(Cl)cc45)cc3n2)c2cc(Br)cnc21
active: [1] -80.2% | [2] -72% | [3] -24.4% | [4] 2.78% | [5] -73.9% | [6] -52.4% | [7] -57% | [8] -59.6% | [9] -93.3% | [10] -25.9%

CCN(C(=O)CN1C(=O)/C(=C/c2ccco2)SC1=S)C1CCS(=O)(=O)C1 (stereo not given)
inactive: [1] 88.8% | [2] 102% | [3] 75.3% | [4] 91.8% | [5] 104% | [6] 109% | [7] 91.9% | [8] 92.6% | [9] 90.6% | [10] 98%

C=CC(=O)Nc1ccc(C(=O)/C=C/c2ccc(N(C)C)cc2)c(O)c1
active: [1] -17.2% | [2] -37.7% | [5] -56.4% | [7] 2.1% | [8] -25.3% | [9] -60.3% | [10] -6.18%
inactive: [3] 28.1% | [4] 28.2% | [6] 34.4%

CC(C)(C)OC(=O)N1CCC2(CC1)Oc1ccccc1[C@H]1CC(c3ccc(Br)cc3)=NN12
inactive: [1] 59.1% | [2] 96.7% | [3] 72.8% | [4] 78% | [5] 82.8% | [6] 66.6% | [7] 76.2% | [8] 41.3% | [9] 54.2% | [10] 113%

O=C1C=CC(=CC=C2N(Cc3ccc4ccccc4c3)c3ccccc3N2Cc2ccc3ccccc3c2)C=C1
8.3% (active) and 11.1% (inactive): [4]
2.32% (active) and 11.9% (inactive): [8]
inactive: [1] 94.7% and 95.3% | [2] 15.1% and 13.2% | [3] 39.6% and 26.9% | [5] 17.4% and 17.6% | [6] 18.6% and 16.6% | [9] 14.8% and 19.6% | [10] 16.7% and 20.5%
active: [7] -64.3% and -51.3%

COC(=O)c1ccc(-c2c(-c3ccccc3)c(F)c3oc(C(=O)OC)c(N)c3c2-c2ccccc2)cc1
inactive: [1] 77% | [2] 102% | [3] 95.7% | [4] 80.2% | [5] 82.2% | [6] 92.1% | [7] 99.4% | [8] 82.8% | [9] 81.6% | [10] 98.9%
